# Screens: PubChem BioAssay, several laboratories
# PrP UTR inh: inhibition of PrP 5' UTR reporter expression; cell-based PrP 5' UTR mRNA reporter, plate reader; inhibition, % (test concentration not listed); hit rate 0.35% among 340,000; in the data active means inhibition above about 52%; further: 0 = median of the neutral control wells
# Mtb FBA inh: inhibits M. tuberculosis FBA enzyme; P9WQA3; purified M. tuberculosis FBA, fluorescence read-out; inhibition, % at 1 µM; hit rate 2.3% among 360,000; in the data active means inhibition above about 27%;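 further: 0% = vehicle and 100% = reference inhibitor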
# Target sequence (P9WQA3 whole entry, looked up): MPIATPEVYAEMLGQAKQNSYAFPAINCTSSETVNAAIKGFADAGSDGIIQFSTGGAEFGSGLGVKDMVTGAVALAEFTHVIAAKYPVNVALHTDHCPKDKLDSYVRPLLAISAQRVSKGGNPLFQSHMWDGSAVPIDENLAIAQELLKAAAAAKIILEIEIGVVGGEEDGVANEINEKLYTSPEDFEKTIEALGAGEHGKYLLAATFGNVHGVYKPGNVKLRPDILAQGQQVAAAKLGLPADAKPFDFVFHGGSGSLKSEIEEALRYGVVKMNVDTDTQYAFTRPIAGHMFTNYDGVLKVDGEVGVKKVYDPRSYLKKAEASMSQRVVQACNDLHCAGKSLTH
# PrPC surface inh: reduces human prion protein on the cell surface; hit rate 0.43% among 370,000; cell surface PrPC, TR-FRET read-out; inhibition, % at 13.8 µM; in the data active means inhibition above about 24%; further: 0% = median of the test wells and 100% = reference compound wells
# Y pestis TopoI: Y. pestis Topo-I inhibition via cleavage products; activity, % at 10 µM; AID 504884; Y. pestis Topo-I cleavage product accumulation, plate reader; hit rate 0.064% among 360,000; in the data active means activity above about 50%, passing the limit was not always enough
# GDH-TPI counter: inhibits GDH-TPI coupling enzymes, artifact for Mtb FBA screen; GDH-TPI coupled enzyme counterscreen, NADH absorbance; inhibition, % at 4.8 µM; hit rate 1.2% among 360,000; AID 588335; in the data active means inhibition above about 30%;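 further: 0% = DMSO wells and 100% = wells lacking the enzyme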
# Mtb hypoxia rep: reduces hypoxia-regulated biosensor signal in M. tuberculosis | AID 1159583 | M. tuberculosis hypoxia-regulated fluorescent reporter, fluorescence | fluorescence inhibition, % (concentration not given with the values) | hit rate 0.1% among 300,000; in the data active means fluorescence inhibition mostly above about 23%, no sharp cut-off; inactive means mostly below about 17%
# The depositor's hits bear a star; / = no result shown; + = active, no number. Sampled rows, rich in hits. Any-hit rate of the full collection: about 3.8%.
SMILES,PrP UTR inh,Mtb FBA inh,PrPC surface inh,Y pestis TopoI,GDH-TPI counter,Mtb hypoxia rep
O=C(NC(Cc1ccc(O)cc1)C(=O)O)c1ccncc1 (stereo not drawn),/,/,/,/,/,-3
CN(C)C1=NCC(Cc2ccccc2)N1CCC1CCCC1 (stereo not drawn),/,/,/,/,/,20
COc1cc(/C=N/NC(=O)/C(=C/c2ccccc2)CCO)ccc1O,-10,-1,-1,-2,39*,/
COc1ccc(NC(=O)C2CC(=O)N/C(=N/N=Cc3ccccc3)S2)cc1 (stereo not drawn),/,/,/,/,/,1
OCC#CCSc1nnc(-c2cccc3ccccc23)o1,2,10,-3,-1,13,54*
O=[N+]([O-])c1ccc2[nH]c(O)c(N=NC3CS(=O)(=O)CC3O)c2c1 (stereo not drawn),-25,2,-28,-5,45*,-10
Cn1cc(C(=O)NN=C/C(Br)=C/c2ccccc2)ccc1=O,/,/,/,/,/,11
Clc1ccc(NN=Cc2cccnc2)cc1,/,/,/,/,/,9
Cn1c(O)c(/C=N/N2CCOCC2)c(=O)n(-c2ccccc2)c1=S,-4,0,-1,-2,35*,16
O=C(CSc1nc(-c2ccco2)cc(C(F)(F)F)n1)Nc1cccnc1,-8,-1,4,5,32*,11
O=C(NN=Cc1ccc(Br)o1)C1COc2ccccc2O1 (stereo not drawn),/,/,/,/,/,8
COc1ccccc1[C@@H]1C(c2cccc(Cl)c2)=NN(c2ccccc2)[C@H]1C(=O)N1CCOC1=O,-6,10,/,-12,11,/
Cc1cc(NC(=O)c2ccc(C)c([N+](=O)[O-])c2)no1,-15,2,-1,-1,2,-6
Cc1ccc(/C=N\Nc2cn[nH]c(=O)c2Cl)cc1,-10,-2,-16,15,48*,/
Cc1ccc(NC(=S)Nc2ccccn2)cc1C,-71,-2,1,6,-1,15
CC(OC(=O)c1nccnc1N)C(=O)Nc1ccc(S(=O)(=O)N2CCCC2)cc1 (stereo not drawn),-1,142*,-6,6,8,16
Cc1c(N=Cc2nc3ccccc3[nH]2)c(=O)n(-c2ccccc2)n1C,-34,-2,5,9,42*,3
O=c1c2ccccc2nc(COc2ccccc2)n1/N=C/c1ccc(O)c(O)c1,-6,4,3,0,34*,/
O=C(Cc1ccc(-c2ccccc2)cc1)Nc1ccccn1,-23,-2,7,-6,5,-2
Cc1ccc2nc(-c3ccc(NS(=O)(=O)c4ccc(F)cc4)cc3)sc2c1,-90,+,8,1,37*,4
Cc1cccn2c(=O)c3cc(S(=O)(=O)c4ccccc4)c(=N)n(Cc4ccc(F)cc4)c3nc12,-10,3,3,0,6,1
CCOC(=O)c1sc2nc(N3CCOCC3)c3c(c2c1N)CCC3,-23,125*,6,7,30,8
COc1ccc2c(c1)cc(C(=O)N/N=C/c1c(O)c(C(=O)O)cc3ccccc13)n2C,-20,-2,-2,-12,32*,/
COc1cc(C=NNC(=O)c2ccc(COc3cc(C)ccc3C(C)C)cc2)cc(OC)c1O,/,/,/,/,/,8
CSc1ccc(-c2cccc3nncn23)cc1,/,+,-23,0,24,/
SMILES,PrP UTR inh,Mtb FBA inh,PrPC surface inh,Y pestis TopoI,GDH-TPI counter,Mtb hypoxia rep
C#CCn1c(=NC(=O)c2cccs2)sc2cccc(OC)c21,-35,6,-2,19,31*,12
O=C1OC(/C=C/c2ccccc2)=NC/1=C/C=C/c1ccccc1,-17,0,-6,-5,32*,4
O=C(NN=Cc1cccc(C(F)(F)F)c1)c1ccccc1O,/,/,/,/,/,6
N#Cc1c(NC(=O)c2ccccc2Cl)n(Cc2ccccc2)c2nc3ccccc3nc12,-10,35*,2,1,7,/
O=C(CSc1nnc(SCc2ccccc2)s1)NN=C/C=C/c1ccccc1[N+](=O)[O-],/,/,/,/,/,3
Cc1cc(C2(c3ccc(O)c(C)c3)OC(=O)c3ccccc32)ccc1O,-18,1,2,-21,-5,/
COc1ccc(COc2cc(-c3cccc(OC)c3)nc3ccc(N)cc23)cc1,54,54*,-8,-6,4,/
CC(=O)c1ccc(NS(=O)(=O)c2ccc(N/C=C/C(=O)c3ccc(F)cc3)cc2)cc1,-14,-2,-8,-2,61*,-1
CC(CC(=O)NC1CCCCC1)=NNC(=O)c1ccccc1C,/,/,/,/,/,9
O=S(=O)(NN=Cc1ccc(N2CCOCC2)cc1)c1ccc(Br)cc1,/,/,/,/,/,3
